# Target: T1, Fkh (Drosophila melanogaster, UniProt P14734 209-300)
# T1 sequence: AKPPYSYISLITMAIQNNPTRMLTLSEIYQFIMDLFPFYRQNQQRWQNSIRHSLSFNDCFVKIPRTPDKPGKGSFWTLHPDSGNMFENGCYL
# Assay: FP; 33 mM phosphate pH 7.0, 90 mM NaCl, 0.01% Tween 20, 0.1 mM DTT, 0.5% agarose; room temperature
# Details: tags: N-GST (pGEX-6P-1, kept); dsDNA, one strand shown
Sequence,binding signal,Kd [nM]
AGTTAATTATTGA,6.31 Kd / Kd of best base at the position,–
TGTTAAATATTGA,1.33 Kd / Kd of best base at the position,–
AGTGAAATATTGA,6.68 Kd / Kd of best base at the position,–
AGTTAAATAATGA,2.19 Kd / Kd of best base at the position,–
AGTTAAATATAGA,1.73 Kd / Kd of best base at the position,–
AGTTAAAAATTGA,18.5 Kd / Kd of best base at the position,–
AGTTACATATTGA,4.6 Kd / Kd of best base at the position,–
AGTTAAATATTTA,1.68 Kd / Kd of best base at the position,–
AGTTAAATATTGG,1.17 Kd / Kd of best base at the position,–
AGTTAAATCTTGA,14.3 Kd / Kd of best base at the position,–
AGGTAAATATTGA,1.27 Kd / Kd of best base at the position,–
AGTTAAATACTGA,27.4 Kd / Kd of best base at the position,–
AGTTAAATGTTGA,102 Kd / Kd of best base at the position,–
AGTTAAACATTGA,29.1 Kd / Kd of best base at the position,–
AGTTAAATATGGA,3.07 Kd / Kd of best base at the position,–
AGTCAAATATTGA,3.44 Kd / Kd of best base at the position,–
AGTTAAATATCGA,6.39 Kd / Kd of best base at the position,–
CGTTAAATATTGA,8.05 Kd / Kd of best base at the position,–
AGCTAAATATTGA,3.26 Kd / Kd of best base at the position,–
AGTTGAATATTGA,59.1 Kd / Kd of best base at the position,–

Sequence,binding signal,Kd [nM]
AGTTAGATATTGA,60.9 Kd / Kd of best base at the position,–
AGTTAAATATTGT,1.97 Kd / Kd of best base at the position,–
AGTTAAATAGTGA,2.35 Kd / Kd of best base at the position,–
AGTTAAATATTGA,–,~17
AGTTATATATTGA,18.4 Kd / Kd of best base at the position,–
AGTTTAATATTGA,32.1 Kd / Kd of best base at the position,–
AGTTCAATATTGA,2.55 Kd / Kd of best base at the position,–
AGATAAATATTGA,1.16 Kd / Kd of best base at the position,–
AGTTAAAGATTGA,14.9 Kd / Kd of best base at the position,–
AGTTAAATATTAA,1.49 Kd / Kd of best base at the position,–
AATTAAATATTGA,2.06 Kd / Kd of best base at the position,–
AGTTAAGTATTGA,37.9 Kd / Kd of best base at the position,–
AGTTAAATTTTGA,7.9 Kd / Kd of best base at the position,–
ATTTAAATATTGA,1.06 Kd / Kd of best base at the position,–
AGTTAAATATTGC,2.76 Kd / Kd of best base at the position,–
AGTAAAATATTGA,4.77 Kd / Kd of best base at the position,–
AGTTAACTATTGA,10.2 Kd / Kd of best base at the position,–
ACTTAAATATTGA,7.14 Kd / Kd of best base at the position,–
GGTTAAATATTGA,6.61 Kd / Kd of best base at the position,–
AGTTAAATATTCA,2.02 Kd / Kd of best base at the position,–
